# From paper PMC4336329 (PLoS ONE, 2015)
# Screen size: about 310,000 compounds; about 14,000 (4.5%) showed an effect of 50% or more. The effect is printed as a negative number. This excerpt belongs to a sample that is enriched for strong results.
# Target: human ether-à-go-go-related gene (hERG) potassium channel (human, UniProt Q12809)
# Assay: primary screen, population patch clamp on CHO cells stably expressing hERG; higher = less effect of the substance
# 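Also: peak tail current of the secondary pulse compared with the same well before compound.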
# Sequence of human ether-à-go-go-related gene (hERG) potassium channel (Q12809 whole entry, looked up): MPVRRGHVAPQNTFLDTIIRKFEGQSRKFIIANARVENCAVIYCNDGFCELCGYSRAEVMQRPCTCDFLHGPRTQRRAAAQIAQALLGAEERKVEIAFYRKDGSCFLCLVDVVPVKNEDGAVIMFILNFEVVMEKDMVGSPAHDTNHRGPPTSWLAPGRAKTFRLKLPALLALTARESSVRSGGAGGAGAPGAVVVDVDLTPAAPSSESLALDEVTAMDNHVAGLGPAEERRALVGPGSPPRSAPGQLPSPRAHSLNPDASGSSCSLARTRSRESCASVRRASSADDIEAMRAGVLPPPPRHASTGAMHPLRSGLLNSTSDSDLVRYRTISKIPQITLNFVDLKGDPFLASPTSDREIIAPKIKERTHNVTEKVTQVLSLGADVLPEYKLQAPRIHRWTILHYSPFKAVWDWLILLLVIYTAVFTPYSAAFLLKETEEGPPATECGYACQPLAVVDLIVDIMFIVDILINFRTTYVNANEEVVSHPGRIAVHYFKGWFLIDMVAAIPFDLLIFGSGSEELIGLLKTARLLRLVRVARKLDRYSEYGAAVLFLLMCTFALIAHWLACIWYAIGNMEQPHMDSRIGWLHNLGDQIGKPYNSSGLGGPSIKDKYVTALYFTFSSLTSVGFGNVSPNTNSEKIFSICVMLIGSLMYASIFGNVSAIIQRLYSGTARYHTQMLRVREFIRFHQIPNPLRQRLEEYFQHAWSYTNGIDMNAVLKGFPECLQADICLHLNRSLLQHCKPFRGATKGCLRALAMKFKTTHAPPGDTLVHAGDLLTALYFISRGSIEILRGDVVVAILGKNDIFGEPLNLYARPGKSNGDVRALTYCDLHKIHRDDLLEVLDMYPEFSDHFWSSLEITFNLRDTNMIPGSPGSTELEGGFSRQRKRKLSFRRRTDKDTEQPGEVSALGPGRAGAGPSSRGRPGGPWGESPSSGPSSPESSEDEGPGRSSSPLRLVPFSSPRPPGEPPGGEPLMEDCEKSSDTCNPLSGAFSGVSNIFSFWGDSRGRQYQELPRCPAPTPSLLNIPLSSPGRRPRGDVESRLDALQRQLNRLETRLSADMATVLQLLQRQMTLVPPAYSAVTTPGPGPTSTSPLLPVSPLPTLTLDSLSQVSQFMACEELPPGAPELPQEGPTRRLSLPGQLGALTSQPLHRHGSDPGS
row,Compound,"hERG current change (%, negative = inhibition) at 10uM [%]"
1,CCN(CC)S(=O)(=O)c1cc(NC(=O)COc2ccc(C#N)cc2OC)ccc1C,-38.1
2,O=C(c1ccco1)N1CCN(c2ccc([N+](=O)[O-])cc2F)CC1,-64.9
3,CN1C(CC(O)c2ccccc2)CCCC1CC(O)c1ccccc1.Cl (stereo not drawn),-67.8
4,COc1ccc(C(c2nnnn2CCc2ccccc2)N2CCN(C3CCCC3)CC2)cc1OC.Cl (stereo not drawn),-64.3
5,CCOC(=O)c1[nH]cnc1C(=O)Nc1ccc(C)cc1,11.6
6,Cc1ccc(Cn2c(=N)c(S(=O)(=O)c3ccc(C)cc3)cc3c(=O)n4ccccc4nc32)cc1,17.7
7,CC1(C)CC(NC(=O)c2ccc3c(c2)OCO3)CC(C)(C)N1,4.65
8,O=C(CN(Cc1ccc(F)cc1)C(=O)c1csnn1)NCc1ccccc1,-31.6
9,O=C(CNS(=O)(=O)c1ccc(Br)cc1)N1CCN(c2ccc(F)cc2)CC1,-56.5
10,O=C(CSc1cccc[n+]1[O-])Nc1cc(S(=O)(=O)N2CCOCC2)ccc1N1CCOCC1,16
11,CCNC(=O)NC(=O)CN(C)c1ccccc1,10.5
12,O=C(O)CC(NC(=O)c1ccco1)c1ccco1 (stereo not drawn),17.4
13,Cc1ccc(CNS(=O)(=O)c2ccc3c(c2)NC(=O)C(C)S3)cc1 (stereo not drawn),-1.22
14,Cc1ccc(Cn2c(=N)c(S(=O)(=O)c3ccc(Br)cc3)cc3c(=O)n4ccccc4nc32)cc1,-6.27
15,Cc1nn(-c2cc(N3CCOCC3)ccc2[N+](=O)[O-])c(=O)c2ccccc12,-4.66
16,COc1ccc2c(=O)c(C(=O)O)c(-c3ccc4c(c3)OCO4)n(C)c2c1,17.2
17,Cc1cccnc1NC(=O)c1ccc(S(=O)(=O)N2CCC(C)CC2)cc1,-12.3
18,CC(C)(C)OC(=O)N1CCC(C(=O)NCC2CCCO2)CC1 (stereo not drawn),16.5
19,CN1C[C@H](CO)C[C@@H]2c3cccc4[nH]cc(c34)C[C@H]21,-7.36
20,COc1ccc2c(c1)nc(SCC(C)O)n2C (stereo not drawn),18
21,Cc1ccc(N2CCN(CC(O)COc3ccc([N+](=O)[O-])cc3)CC2)cc1 (stereo not drawn),-76.4
22,O=C(C1=C[C@@H](c2coc3ccccc3c2=O)C[C@@H](OCc2ccc(CO)cc2)O1)N1CCOCC1,-24.7
23,CN(CC(=O)Nc1cccc(F)c1)C(=O)CCc1nc2ccccc2c(=O)[nH]1,2.42
24,Cc1cccc(Nc2nnc(SCC(=O)Nc3cccc(S(=O)(=O)N4CCCCC4)c3)s2)c1,3.37
25,COc1ccc2c(c1)nc(SCC(O)c1ccccc1)n2C (stereo not drawn),-60.2
26,O=C(c1cc(C(=O)N2CCN(c3ccc(F)cc3)CC2)cc([N+](=O)[O-])c1)N1CCN(c2ccc(F)cc2)CC1,-26.2
27,CCc1sc(C(=O)NCc2ccccc2)cc1C,-9.06
28,CC(=O)N1CCN(c2ccccc2NC(=O)COc2ccc(Cl)cc2Cl)CC1,-22.3
29,O=C(CCn1cccn1)Nc1ccc(-c2ccno2)cc1,14.4
30,Cc1ccc(-n2c3c(cc(C(=O)O)c2=O)C(=O)CC(C)(C)C3)cc1,19.2
